According to PubChem BioAssay AID1566 (Sanford-Burnham Center for Chemical Genomics, 2009):
Hit rate of the full screen: of about 290,000 compounds, about 1,800 (0.62%) were called active. This is one part of a sample in which actives are shown more often than they occur. No stated cut-off is given here; in the data, active means inhibition above about 50%; inactive means the rest.

Test: NOD2 signaling inhibitors, cell-based, luminescence, uHTS, HEK293 (AID 1566)
Settings: HEK293 NOD2/NF-kB luciferase reporter, at 4 µM, stronger effect = higher value

inhibition, active:
O=C(O)c1ccccc1C(=O)Nc1ccc(Oc2cccc3ccccc23)cc1 61.3%
Oc1ccc2ccccc2c1N=Nc1nccs1 91.9%
CCCCCCCCNc1ncnc2ccccc12 55.7%
Cc1nn(-c2nc3ccccc3[nH]2)c(=O)c2ccccc12 87.2%
O=C(/C=C/Nc1ccccc1Br)c1ccccn1 60%
Cc1nc2scc(C)n2c(=O)c1S(=O)(=O)Nc1ccc(N2CCOCC2)c(Cl)c1 51.2%
C=CCn1c(-c2cccn(Cc3ccc(Cl)cc3)c2=O)n[nH]c1=S 50.3%
COc1ccc(CS(=O)(=O)/C(Cl)=C(/Cl)C(=O)Nc2ccc(OC)nc2)cc1 79.2%

inhibition, inactive:
COc1cc(OC)c(OC)cc1/C=C1\CCC(C2CCCC2)C1=O (stereo not drawn) 27%
CCn1c(SCC(=O)N2CCN(c3ccccc3)CC2)nnc1-c1c[nH]c2ccccc12 6.3%
COCC(=O)Nc1nc2ccc(C)cc2s1 -98.9%
CSc1ccccc1-c1nnc(-c2ccc(Cl)c(Cl)c2)o1 -48.1%
CCOC(=O)c1ccc(NC(=O)C2CCCO2)cc1 (stereo not drawn) -21.8%
CC1=CC(=C2C(=O)c3ccccc3C2=O)C=C(C)N1C -61.9%
O=[N+]([O-])c1ccc(CSc2nnc(Cc3ccccc3)o2)cc1 1.1%
C/C(=N\Nc1ccc(C)c(Cl)c1)c1ccncc1 -32.8%
O=C(CSc1nnc(-c2ccc(F)cc2)o1)Nc1ccc(S(=O)(=O)N2CCCCCC2)cc1 -4.4%
CCN(CCCNC(=O)C1CCN(S(=O)(=O)N2CCC3(CC2)OCCO3)CC1)c1ccccc1 5.4%
Cc1ccccc1-c1cn(-c2ccccc2)c(=S)[nH]1 -47.3%
COc1ccc(NC(=O)COC(=O)C2CCC(C(C)(C)C)CC2)c([N+](=O)[O-])c1 (stereo not drawn) 16.1%
COc1cc(-c2nc(-c3ccccn3)no2)cc(OC)c1OC -18.2%
Clc1ccc(-n2ncc3c(N4CCCC4)ncnc32)cc1 17.1%
O=C1CCCN2N=C(SCC(=O)Nc3cccc(Cl)c3)SC2=N1 43.7%
Cc1ccc(C(=O)C[n+]2ccc3ccccc3c2)cc1 9%
O=C(Nc1nnc(S(=O)(=O)N2CCCCC2)s1)c1ccc(Cl)cc1 47.8%
Cc1cccc(NS(=O)(=O)c2ccc(NC(=O)N3CCCCC3)cc2)c1 33.7%
Cc1cc([N+](=O)[O-])ccc1NC(=O)C(C)N1CCN(c2ccccn2)CC1 (stereo not drawn) 12%
COc1cc2cc(Br)cc(Br)c2nc1C 5.9%
O=C(CC1C(=O)NCCN1Cc1ccccc1)NCCCOc1cccnc1 (stereo not drawn) 9.1%
C#CCOc1ccc(/C=C2/C(=O)NN(c3ccc(F)cc3)C2=O)cc1OC 9.7%
COC(=O)C1=C(C(=O)OC)[C@@H]2N(C)c3ccc(OC)cc3[C@@]23C[C@@H](C(=O)OC)N(C(=O)C2CCC2)C3=N1 -5.5%
CCCn1cnnc1CNC(=O)C1CCC(=O)N(CCc2ccc(OC)cc2)C1 (stereo not drawn) -2.5%
COc1ccc(/C(O)=C/c2nc3ccccc3n(-c3ccccc3)c2=O)cc1 24.8%
O=C(NC1CCCCCC1)c1ccc(OCC2CCCO2)cc1 (stereo not drawn) -82%
Cc1ccc(NC(=O)c2cc(C)nc3ccccc23)c(C)c1 1.4%
COCc1cc(Sc2ccc(OC)cc2)nc(-c2ccccc2)n1 18.2%
O=S(=O)(Nc1cccc(-c2cn3cccnc3n2)c1)c1ccccc1 4.2%
Cc1ccc(NC(=O)Nc2ccc(Cl)cc2)c(Br)c1 -38.7%
CCOc1ccccc1N1CCN(C(=O)c2c(Cl)cnn2C)CC1 9.1%
Nc1cc(=O)[nH]c(SCc2ccccc2Cl)n1 23.4%
c1ccc(-c2csc3nnc(SCc4ccc5c(c4)OCCO5)n23)cc1 33.7%
O=C(O)CSc1ncnc2sc(-c3ccccc3)cc12 15.1%
O=C(CNC(=O)C1COc2ccccc2O1)N/N=C\c1ccccc1Cl (stereo not drawn) 19.9%
CCCc1ccc(-c2cc(C(=O)Nc3ccc([N+](=O)[O-])cn3)c3ccccc3n2)cc1 -29.8%
CC(NC(=O)Nc1ccccn1)N1C(=O)C2C3C=CC(C3)C2C1=O (stereo not drawn) 15.9%
CCc1nnc(NC(=O)COc2ccccc2[N+](=O)[O-])s1 -7.9%
COCCN1CN=C(NS(=O)(=O)c2ccc(C)cc2)NC1 6.3%
O=C(NCC1CCCN(C(=O)NCc2ccccc2)C1)c1ccc2c(c1)OCO2 (stereo not drawn) -0.6%
